High-throughput results (PubChem)
MITF primary = inhibitors of human MITF | O75030 | AlphaScreen MITF homodimerization, bead proximity signal | inhibition, % at 2.6 µM | 650,000 compounds, 0.91% hits; in the data active = inhibition above about 50%
GPR151 activ = activates the human receptor GPR151; AID 1508602; activation, % at 11.2 µM; PathHunter beta-arrestin GPR151 cells, luminescence; 650,000 compounds, 1% hits; Q8TDV0; in the data active = activation above about 4.9%
TEAD-YAP block = TEAD-YAP interaction inhibition. inhibition, % at 9.12 µM. 640,000 compounds, 1.4% hits. HEK-TIYL cells, TEAD-Gal4/YAP UAS-luciferase luminescence; in the data active = inhibition above about 32%
FBW7 act = activators of human E3 ligase FBW7. Q969H0. AlphaScreen FBW7–phospho-cyclin E peptide binding, activator screen. normalized activity (activation), % at 26.1 µM. 650,000 compounds, 0.13% hits; in the data active = normalized activity above about 1.9%;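 also: purified mutant Fbw7 with reduced substrate affinity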
Target sequence (Q969H0 whole entry, looked up): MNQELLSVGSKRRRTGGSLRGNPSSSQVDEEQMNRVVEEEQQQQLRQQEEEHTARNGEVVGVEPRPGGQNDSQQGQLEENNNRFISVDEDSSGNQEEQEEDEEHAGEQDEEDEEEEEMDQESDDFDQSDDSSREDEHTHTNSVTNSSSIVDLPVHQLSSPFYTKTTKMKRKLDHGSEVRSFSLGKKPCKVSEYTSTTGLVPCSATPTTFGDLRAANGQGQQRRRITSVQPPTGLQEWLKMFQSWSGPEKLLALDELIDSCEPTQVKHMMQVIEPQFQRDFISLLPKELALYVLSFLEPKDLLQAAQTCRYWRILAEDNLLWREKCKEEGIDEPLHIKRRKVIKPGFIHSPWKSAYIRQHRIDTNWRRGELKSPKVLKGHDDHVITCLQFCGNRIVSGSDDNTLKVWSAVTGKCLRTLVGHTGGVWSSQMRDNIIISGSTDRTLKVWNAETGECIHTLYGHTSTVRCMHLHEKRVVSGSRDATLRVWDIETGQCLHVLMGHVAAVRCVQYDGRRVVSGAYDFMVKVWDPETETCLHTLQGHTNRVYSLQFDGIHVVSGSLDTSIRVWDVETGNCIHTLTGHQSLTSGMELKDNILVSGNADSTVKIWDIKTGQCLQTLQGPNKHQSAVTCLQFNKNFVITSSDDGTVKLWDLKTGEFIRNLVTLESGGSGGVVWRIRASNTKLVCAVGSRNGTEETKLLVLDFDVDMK
MITF confirm = human MITF inhibition, confirmation. AlphaScreen MITF homodimerization, biotin/His-MITF beads. shares compounds with MITF primary. 4,700 compounds, 16% hits. inhibition, % at 2.6 µM;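 active = inhibition above a cutoff derived from the DMSO control wells, cut at about 28% in these data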;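 also: inhibitors lower the bead chemiluminescence by keeping MITF from dimerizing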
AS interf DR = optically interferes with AlphaScreen signal in dose response. shares compounds with MITF primary. AlphaScreen optical interference counterscreen, cell-free. IC50, µM. 480 compounds, 6% hits; call rule not given here
AS interf ctr = AlphaScreen optical interference, counter-screen; AID 1259376; inhibition, % at 2.6 µM; shares compounds with MITF primary; 4,700 compounds, 7.6% hits; LysRS AlphaScreen counterscreen, signal interference, triplicate;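 active = inhibition above a cutoff derived from the DMSO control wells, cut at about 30% in these data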
Numbers stand for hits; i = inactive; nt = not tested or not shown. Rows were chosen to be rich in hits. Some 3.5% of all compounds tested hit in one or more screens of this group.

SMILES	MITF primary	GPR151 activ	TEAD-YAP block	FBW7 act	MITF confirm	AS interf ctr	others
CCCCc1cc(=O)oc2c(C)c(OCC(=O)OCC)ccc12	i	i	i	i	nt	nt
CCCCNCCOCCOc1cccc(C(C)C)c1	i	i	i	i	nt	nt
CN(C)c1ccc(/C=C2/C(=O)NN(c3ccc(F)cc3)C2=O)cc1Br	i	i	i	i	nt	nt
C1=C(c2ccc3ccccc3n2)C(c2cccc3ccccc23)c2ccccc2N1 (stereo not given)	i	i	i	i	nt	nt
CCOC(=O)C1=C(C)N=c2s/c(=C/c3ccc(Br)s3)c(=O)n2C1c1cccs1 (stereo not given)	i	i	i	i	nt	nt
Cc1ccc(NCc2ccccc2O)cc1	i	i	i	i	nt	nt
CCCCNCC(=O)NN(c1ccccc1)c1ccccc1	i	i	i	i	nt	nt
Nc1nc(CSc2nnc(-c3cccc(F)c3)n2-c2ccccc2)nc(N2CCOCC2)n1	51	i	i	i	i	i
COc1cc(CN2CCN(Cc3ccccc3Br)CC2)cc(OC)c1O	68	i	i	i	i	i
O=C(Nc1ccc(Cl)c(Cl)c1)c1ccc(F)c(S(=O)(=O)NC2CCCC2)c1	i	i	i	i	nt	nt
CCN1CCN(C/C=C/c2ccccc2[N+](=O)[O-])CC1	60	i	i	i	i	i
COc1cccc(CN2CCN(C3CCCCCC3)CC2)c1OC	71	i	i	i	i	i
CCN1C2=C(C(=O)CCC2)C(c2ccc3c(c2)OCO3)C2=C1CCCC2=O	i	i	i	i	nt	nt
Cc1cc(C)nc(N/N=C/c2ccccc2[N+](=O)[O-])n1	i	i	i	i	nt	nt
O=C(CNCCc1ccc(Cl)cc1)Nc1ccccc1N1CCOCC1	65	i	i	i	i	i
CCC(C)c1ccccc1OCCNCCN(C)C (stereo not given)	67.3	i	i	i	58.7	i	AS interf DR=i
O=[N+]([O-])c1cccc(CN2CCN(S(=O)(=O)c3ccc4ccccc4c3)CC2)c1	62	i	i	i	i	i
O=C(Nc1c(F)cccc1F)c1ccc(I)cc1	i	i	i	i	nt	nt
Cc1ccc(C(=O)NC(Cc2c[nH]c3ccccc23)C(=O)O)cc1 (stereo not given)	i	i	i	i	nt	nt
Cc1ccc2cccc(OS(=O)(=O)c3ccccc3C)c2n1	i	i	i	i	nt	nt
Cc1ccccc1CN1CCN(CC2CC3C=CC2C3)CC1 (stereo not given)	77	i	i	i	i	i
C/C(=N\NC(=O)CC1=NNC(=O)C1)c1ccco1	51	i	i	i	36	i	AS interf DR=i
C=CCc1cc(Cl)ccc1OCCCCn1ccnc1	68.0	i	i	i	i	i
COc1cc(/C=C2/C(=O)N(C)C(=S)N2C)cc(Br)c1O	i	i	i	i	nt	nt
CS(=O)(=O)c1ccc2nc(NC(=O)COc3ccc(Cl)cc3Cl)sc2c1	74	i	i	i	i	i
SMILES	MITF primary	GPR151 activ	TEAD-YAP block	FBW7 act	MITF confirm	AS interf ctr	others
COc1ccccc1NC(=O)CNCCCN1CCOCC1	61	i	i	i	i	i
COc1ccccc1CN(C)CCc1ccccn1	67.0	i	i	i	i	i
NC(=O)COC(=O)c1oc2ccccc2c1COc1ccccc1	64.0	i	i	i	i	i
O=C(CC(=O)N/N=C/c1ccc([N+](=O)[O-])cc1)N/N=C/c1ccc([N+](=O)[O-])cc1	i	i	i	i	nt	nt
CSc1ccccc1NC/C=C/c1ccc([N+](=O)[O-])o1	i	i	i	i	nt	nt
O=C(c1cccc2ccccc12)N1CCN(Cc2nc3ccccc3[nH]2)CC1	58.8	i	i	i	i	i
COc1cccc(C(=O)N2c3ccccc3CCc3ccccc32)c1	i	i	i	i	nt	nt
C=CCNC(=O)N1CCc2nc(-c3ccc(OC)cc3C)c3c(c2C1)CO[C@@H](c1ccccc1)C3	i	i	nt	i	nt	nt
CCOc1ccc(CN(C)CCc2ccccn2)cc1	88	i	i	i	i	i
COc1ccc(-n2ncc3c(N4CCCC4)ncnc32)cc1	i	i	i	i	nt	nt
COc1ccc(C(=O)CSc2nnc(-c3ccc4c(c3)OCO4)o2)cc1OC	86	i	i	i	i	i
COc1cccc(CNc2cccc(C)c2)c1OC	78	i	i	i	i	i
